Laboratory results reported in PubChem BioAssay (NCATS).
Several values for one entry are separate records, joined by “and”; a condition that tells them apart may be missing. Equal values may be shown once. Inconclusive results are not listed. Activity calls are given as the source filed them. The call rests on the fitted dose curve; in most records, active means well fitted inhibition curve with a large enough effect; inconclusive means small, poorly fitted or top-dose-only effect; inactive means flat fitted curve, though single readings scatter.

What was measured:
PAD = experiment: qHTS profiling for inhibitors of Plasmodium falciparum proliferation (AID 504749); further: potency means the concentration at half of the fitted maximal effect; details: P. falciparum in erythrocytes, SYBR Green DNA, 72 h; series mostly up to 28.7 µM
How it was run: (§1)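 Three-day growth assay of blood-stage parasites in erythrocytes (0.3% parasitemia, 2.5% hematocrit) at 37 C, 5% CO2, quantified by SYBR Green DNA staining after overnight detergent lysis.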

PC15 = experiment: as above; details: P. falciparum in erythrocytes, SYBR Green DNA, 72 h; series mostly up to 28.7 µM
How it was run: as §1

PC26 = experiment: as above; details: P. falciparum in erythrocytes, SYBR Green DNA, 72 h; series mostly up to 28.7 µM
How it was run: as §1

PC49 = experiment: as above; details: P. falciparum in erythrocytes, SYBR Green DNA, 72 h; series mostly up to 28.7 µM
How it was run: as §1

SC27B = experiment: as above; details: P. falciparum in erythrocytes, SYBR Green DNA, 72 h; series mostly up to 28.7 µM
How it was run: as §1

TAB109 = experiment: as above; details: P. falciparum in erythrocytes, SYBR Green DNA, 72 h; series mostly up to 28.7 µM
How it was run: as §1

TAB113 = experiment: as above; details: P. falciparum in erythrocytes, SYBR Green DNA, 72 h; series mostly up to 28.7 µM
How it was run: as §1

TAB165 = experiment: as above; details: P. falciparum in erythrocytes, SYBR Green DNA, 72 h; series mostly up to 28.7 µM
How it was run: as §1

W2 = experiment: as above; details: P. falciparum in erythrocytes, SYBR Green DNA, 72 h; series mostly up to 28.7 µM
How it was run: as §1

CRL-7250 [1] = experiment: Cytotoxic Profiling of Annotated Libraries Using Quantitative High-Throughput Screening (AID 1296008); details: Five cell lines viability, CellTiter-Glo ATP luminescence, 48-72 h; max response: stronger effect = lower value; further: potency means the concentration at half of the fitted maximal effect; on max response: on the % scale 0 is the no-effect control and ±100 the full control effect
How it was run: (§2)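 Cytotoxicity was measured as CellTiter-Glo ATP luminescence, read after 10 min at room temperature. Compound treatment of the cells lasted 48 or 72 hr at 37 degrees Celsius in a qHTS format.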

HEK293 = experiment: as above; details: Five cell lines viability, CellTiter-Glo ATP luminescence, 48-72 h; max response: stronger effect = lower value
How it was run: as §2

HaCat [2] = experiment: as above; details: Five cell lines viability, CellTiter-Glo ATP luminescence, 48-72 h; max response: stronger effect = lower value
How it was run: as §2

KB-3-1 = experiment: as above; details: Five cell lines viability, CellTiter-Glo ATP luminescence, 48-72 h; max response: stronger effect = lower value
How it was run: as §2

NIH3T3 = experiment: as above; details: Five cell lines viability, CellTiter-Glo ATP luminescence, 48-72 h; max response: stronger effect = lower value
How it was run: as §2

HACAT [3] = experiment: qHTS assay to identify novel small-molecules to repurpose for Merkel cell carcinoma treatment (AID 1296009); details: MCC and control cell lines, CellTiter-Glo viability, 72 h; at 44.8 µM (top of the series) unless noted
How it was run: (§3)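 After compound transfer in DMSO, plates were kept 72 hr at 37 degree celsius. Luminescent ATP signal from CellTiter-Glo served as viability measure, normalized against DMSO and no-cell controls.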

HEK293T = experiment: as above; details: MCC and control cell lines, CellTiter-Glo viability, 72 h; at 44.8 µM (top of the series)
How it was run: as §3

MCC-13 = experiment: as above; details: MCC and control cell lines, CellTiter-Glo viability, 72 h; series mostly up to 46 µM
How it was run: as §3

MCC-26 = experiment: as above; details: MCC and control cell lines, CellTiter-Glo viability, 72 h; series mostly up to 46 µM
How it was run: as §3

MKL-1 = experiment: as above; details: MCC and control cell lines, CellTiter-Glo viability, 72 h; series mostly up to 46 µM
How it was run: as §3

CRL-7250 [4] = experiment: as above; details: MCC and control cell lines, CellTiter-Glo viability, 72 h; at 44.8 µM (top of the series) unless noted
How it was run: as §3
Further: nearly all actives have a fitted effect of over 60% in size.

COP(=O)(OC)C(O)C(Cl)(Cl)Cl (stereo unspecified)
inactive: Potency (PAD) | Potency (PC15) | Potency (PC26) | Potency (PC49) | Potency (SC27B) | Potency (TAB109) | Potency (TAB113) | Potency (TAB165) | max response (CRL-7250 [1]) 3.85% | outcome (HEK293) | outcome (HaCat [2]) | max response (KB-3-1) -12.2% | outcome (NIH3T3) | outcome (HACAT [3]) | outcome (HEK293T) | Potency (MCC-13) | Potency (MCC-26) | Potency (MKL-1)
active: Potency (W2) 4.26 µM

C[N+]1(C)[C@@H]2CC[C@H]1CC(OC(=O)C(CO)c1ccccc1)C2 (stereo partly specified)
inactive: outcome (CRL-7250 [1]) | outcome (HEK293) | max response (HaCat [2]) -1.21% | max response (KB-3-1) -14.7% and 4.2% | max response (NIH3T3) -5.19% | outcome (CRL-7250 [4]) | outcome (HEK293T) | Potency (MCC-13) | Potency (MCC-26) | Potency (MKL-1)

C[C@@H]1CN(C2CCC(C#N)(c3ccc(F)cc3)CC2)CC[C@]1(C(=O)O)c1ccccc1 (stereo partly specified)
inactive: outcome (CRL-7250 [1]) | max response (HEK293) -6.67% | max response (HaCat [2]) 3.21% | max response (KB-3-1) -4.01% | outcome (NIH3T3) | outcome (CRL-7250 [4]) | Potency (MCC-13) | Potency (MCC-26) | Potency (MKL-1)

CC1N=C(N)OC1c1ccccc1 (stereo unspecified)
inactive: max response (CRL-7250 [1]) -30.4% | max response (HEK293) -15.4% | outcome (HaCat [2]) | max response (KB-3-1) -3.1% | max response (NIH3T3) -2.85% | outcome (HACAT [3]) inactive [at 92 µM] | Potency (MCC-13) | Potency (MCC-26) | Potency (MKL-1)

CCOC(=O)c1ncn2c1CN(C)C(=O)c1c(I)cccc1-2
inactive: max response (CRL-7250 [1]) -19.8% | max response (HEK293) -11.8% | max response (HaCat [2]) -1.53% | max response (KB-3-1) 1.54% | max response (NIH3T3) -15.1% | Potency (MCC-13) | Potency (MCC-26) | Potency (MKL-1)

COP(=S)(OC)Oc1ccc(S(N)(=O)=O)cc1
inactive: outcome (CRL-7250 [1]) | max response (HEK293) -8.17% | outcome (HaCat [2]) | max response (KB-3-1) 0.165% | max response (NIH3T3) -5.5% | outcome (CRL-7250 [4]) | outcome (HACAT [3]) | Potency (MCC-13) | Potency (MCC-26) | Potency (MKL-1)

CCC1(c2cccc(O)c2)CCCCN(C)C1 (stereo unspecified)
inactive: max response (CRL-7250 [1]) -9.91% | max response (HEK293) -2.39% | max response (HaCat [2]) -5.66% | max response (KB-3-1) 24.1% | max response (NIH3T3) 2.43% | Potency (MCC-13) | Potency (MCC-26) | Potency (MKL-1)

CCC(OC(C)=O)C(CC(C)NC)(c1ccccc1)c1ccccc1 (stereo unspecified)
inactive: max response (KB-3-1) -22.1%
active: Potency (CRL-7250 [1]) 43.7 µM | Potency (HEK293) 31 µM | Potency (HaCat [2]) 27.6 µM

CN(C)CCc1c[nH]c2cccc(O)c12
inactive: outcome (CRL-7250 [1]) | max response (HEK293) -13.6% | outcome (HaCat [2]) | max response (KB-3-1) -8.17% | max response (NIH3T3) 2.31% | outcome (CRL-7250 [4]) inactive [at 92 µM] | outcome (HACAT [3]) inactive [at 92 µM] | Potency (MCC-13) | Potency (MCC-26) | Potency (MKL-1)

O=C(O)Cc1ccccc1
inactive: max response (CRL-7250 [1]) -22.4% | max response (HEK293) -7.97% | outcome (HaCat [2]) | max response (KB-3-1) -2.72% | outcome (NIH3T3) | outcome (HACAT [3]) | Potency (MCC-13) | Potency (MCC-26) | Potency (MKL-1)
